Measurements: PubChem BioAssay (NCATS)
A number with no mark means an inactive call. Results filed as inconclusive are left out. Where a call stands in place of a potency, no number is given. Calls of active or inactive are those of the source. Unless noted, the call rests on the fitted dose curve; in most records, active means well fitted curve in the direction sought with a large enough effect; inconclusive means small, poorly fitted or top-dose-only effect, or another doubt; inactive means no such curve, though single readings can be large; an effect the other way counts as inactive or inconclusive.

How the values were obtained:
[1] = molecular target: Estrogen receptor (Homo sapiens) (UniProt P03372); assay: qHTS assay for small molecule antagonists of estrogen receptor alpha signaling (AID 588513; active means well fitted curve in the direction sought with a large enough effect in the signal ratio, with a control signal flat, not every such curve was filed as active; the % refers to the signal ratio; further: potency means the concentration at half of the fitted maximal effect)
Sequence of Estrogen receptor (Homo sapiens) (P03372 whole entry, looked up): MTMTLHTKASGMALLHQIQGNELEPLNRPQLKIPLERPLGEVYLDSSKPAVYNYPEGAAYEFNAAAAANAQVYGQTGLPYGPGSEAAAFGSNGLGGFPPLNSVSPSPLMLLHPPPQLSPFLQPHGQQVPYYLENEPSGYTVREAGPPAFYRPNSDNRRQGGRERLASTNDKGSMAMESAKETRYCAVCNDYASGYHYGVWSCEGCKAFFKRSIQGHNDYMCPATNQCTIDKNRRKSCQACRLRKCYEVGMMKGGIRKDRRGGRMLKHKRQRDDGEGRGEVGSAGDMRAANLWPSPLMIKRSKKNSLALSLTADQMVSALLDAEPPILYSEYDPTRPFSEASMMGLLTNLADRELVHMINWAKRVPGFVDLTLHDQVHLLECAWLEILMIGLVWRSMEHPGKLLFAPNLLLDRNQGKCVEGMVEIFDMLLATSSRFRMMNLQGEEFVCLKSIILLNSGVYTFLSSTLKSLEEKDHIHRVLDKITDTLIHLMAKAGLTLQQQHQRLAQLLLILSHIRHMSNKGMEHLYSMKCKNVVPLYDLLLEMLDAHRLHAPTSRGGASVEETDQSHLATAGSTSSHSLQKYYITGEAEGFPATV
Outline: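 ER-alpha-UAS-bla GripTite HEK 293 cells in 2% charcoal/dextran-treated FBS medium; compounds titrated (1:2, duplicate), then stimulated with 0.5 nM 17-beta-estradiol for 18 h at 37C. CCF4 beta-lactamase fluorescence; Hill-fit IC50 and efficacy.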

[2] = molecular target: Estrogen receptor (Homo sapiens) (UniProt P03372); assay: qHTS assay for small molecule agonists of estrogen receptor alpha signaling (AID 588514; calls by dose curve; further: nearly all actives have a fitted effect of over 70% in size)
Outline: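 EC50 and efficacy came from Hill fits of beta-lactamase reporter signal (CCF4 dye, 2 h at room temperature) scaled between DMSO and 20 nM 17-beta-estradiol. Agonist mode: HEK293 ER-alpha-UAS-bla cells in charcoal/dextran-stripped serum medium, 18 h compound exposure at 37 C.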

[3] = molecular target: Androgen receptor (Homo sapiens) (UniProt P10275); assay: qHTS assay for small molecule agonists of androgen receptor signaling (AID 588515; active means well fitted curve in the direction sought with a large enough effect in the signal ratio, with a control signal flat; the % refers to the signal ratio); details: AR-UAS-bla HEK293, beta-lactamase ratio, agonist 16 h; hits give high values
Sequence of Androgen receptor (Homo sapiens) (P10275 whole entry, looked up): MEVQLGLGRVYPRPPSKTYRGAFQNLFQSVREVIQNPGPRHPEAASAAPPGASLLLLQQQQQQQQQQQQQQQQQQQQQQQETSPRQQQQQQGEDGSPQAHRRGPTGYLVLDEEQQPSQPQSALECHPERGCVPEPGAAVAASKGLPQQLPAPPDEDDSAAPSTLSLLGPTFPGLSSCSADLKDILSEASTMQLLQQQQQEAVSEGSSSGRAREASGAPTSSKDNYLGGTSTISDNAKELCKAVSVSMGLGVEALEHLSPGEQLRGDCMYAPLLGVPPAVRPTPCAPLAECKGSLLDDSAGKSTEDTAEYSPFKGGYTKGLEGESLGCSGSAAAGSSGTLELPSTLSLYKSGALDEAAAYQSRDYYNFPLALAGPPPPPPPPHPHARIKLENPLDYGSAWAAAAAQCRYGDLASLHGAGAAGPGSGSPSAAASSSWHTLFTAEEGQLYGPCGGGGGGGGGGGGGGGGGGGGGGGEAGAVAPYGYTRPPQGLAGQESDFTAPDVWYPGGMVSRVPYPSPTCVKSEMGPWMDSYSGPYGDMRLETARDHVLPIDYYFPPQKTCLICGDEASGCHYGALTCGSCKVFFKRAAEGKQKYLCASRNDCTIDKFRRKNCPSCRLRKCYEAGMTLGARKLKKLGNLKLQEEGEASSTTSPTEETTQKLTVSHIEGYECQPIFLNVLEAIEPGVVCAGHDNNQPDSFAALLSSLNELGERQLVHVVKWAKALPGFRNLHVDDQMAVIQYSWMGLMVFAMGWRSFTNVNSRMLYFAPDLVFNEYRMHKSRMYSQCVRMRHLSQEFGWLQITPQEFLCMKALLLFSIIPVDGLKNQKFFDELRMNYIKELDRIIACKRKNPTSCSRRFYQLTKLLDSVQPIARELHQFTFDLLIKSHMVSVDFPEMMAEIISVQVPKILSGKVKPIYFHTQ
Outline: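 Stimulation of an AR-responsive β-lactamase reporter in GripTite HEK293 cells was measured after 16 h compound exposure at 37 °C, via CCF4 fluorescence after 2 h RT. EC50 from Hill fits, normalized to R1881 at 30 nM.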

[4] = molecular target: Glucocorticoid receptor (Homo sapiens) (UniProt P04150); assay: qHTS assay for small molecule agonists of glucocorticoid receptor signaling (AID 588532; active means well fitted curve in the direction sought with a large enough effect in the signal ratio, with a control signal flat; the % refers to the signal ratio); details: HeLa MMTV-bla, beta-lactamase ratio, agonist, 18 h; hits give high values; percent of dexamethasone control, DMSO zero
Sequence of Glucocorticoid receptor (Homo sapiens) (P04150 whole entry, looked up): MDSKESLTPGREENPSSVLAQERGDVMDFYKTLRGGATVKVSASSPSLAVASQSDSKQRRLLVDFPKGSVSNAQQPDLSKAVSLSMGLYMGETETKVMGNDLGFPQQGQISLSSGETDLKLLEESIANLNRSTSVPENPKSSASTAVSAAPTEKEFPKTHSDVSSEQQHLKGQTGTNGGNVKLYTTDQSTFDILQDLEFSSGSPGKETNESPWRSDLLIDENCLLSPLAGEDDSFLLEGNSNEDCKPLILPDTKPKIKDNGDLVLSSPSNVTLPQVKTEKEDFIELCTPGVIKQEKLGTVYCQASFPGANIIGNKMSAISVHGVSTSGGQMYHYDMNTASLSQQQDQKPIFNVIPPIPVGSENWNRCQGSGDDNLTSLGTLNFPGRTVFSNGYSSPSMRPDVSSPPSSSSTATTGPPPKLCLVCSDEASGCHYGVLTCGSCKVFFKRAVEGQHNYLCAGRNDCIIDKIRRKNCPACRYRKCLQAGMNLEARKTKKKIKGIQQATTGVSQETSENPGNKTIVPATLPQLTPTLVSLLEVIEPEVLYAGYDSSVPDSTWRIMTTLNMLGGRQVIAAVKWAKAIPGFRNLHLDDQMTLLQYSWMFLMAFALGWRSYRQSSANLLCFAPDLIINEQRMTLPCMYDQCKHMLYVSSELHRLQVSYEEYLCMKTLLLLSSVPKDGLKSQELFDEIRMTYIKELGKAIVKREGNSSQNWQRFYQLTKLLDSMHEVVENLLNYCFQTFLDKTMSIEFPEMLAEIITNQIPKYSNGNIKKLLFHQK
Outline: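 Cells were plated and rested 3-5 h at 37 C, compounds were added in titration and incubated 18 h, then CCF4 substrate was loaded for 2 h at RT before reading blue/green fluorescence. EC50 came from Hill-equation fitting.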

[5] = molecular target: Glucocorticoid receptor (Homo sapiens) (UniProt P04150); assay: qHTS assay for small molecule antagonists of glucocorticoid receptor signaling (AID 588533; active means well fitted inhibition curve with a large enough effect in the signal ratio, with a control signal flat, not every such curve was filed as active; the % refers to the signal ratio;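 further: cells stimulated with 2 nM dexamethasone as agonist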)
Outline: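 Antagonist-mode qHTS: compound titrations added to GRE-bla HeLa cells, then dexamethasone 2 nM final; 18 h, 37 C. CCF4 FRET fluorescence normalized to dexamethasone and DMSO; IC50 from Hill fit.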

[6] = molecular target: Peroxisome proliferator-activated receptor gamma (Homo sapiens) (UniProt P37231); assay: qHTS assay for small molecule agonists of peroxisome proliferator-activated receptor gamma signaling (AID 588536; active means well fitted curve in the direction sought with a large enough effect in the signal ratio, with a control signal flat, not every such curve was filed as active; the % refers to the signal ratio)
Sequence of Peroxisome proliferator-activated receptor gamma (Homo sapiens) (P37231 whole entry, looked up): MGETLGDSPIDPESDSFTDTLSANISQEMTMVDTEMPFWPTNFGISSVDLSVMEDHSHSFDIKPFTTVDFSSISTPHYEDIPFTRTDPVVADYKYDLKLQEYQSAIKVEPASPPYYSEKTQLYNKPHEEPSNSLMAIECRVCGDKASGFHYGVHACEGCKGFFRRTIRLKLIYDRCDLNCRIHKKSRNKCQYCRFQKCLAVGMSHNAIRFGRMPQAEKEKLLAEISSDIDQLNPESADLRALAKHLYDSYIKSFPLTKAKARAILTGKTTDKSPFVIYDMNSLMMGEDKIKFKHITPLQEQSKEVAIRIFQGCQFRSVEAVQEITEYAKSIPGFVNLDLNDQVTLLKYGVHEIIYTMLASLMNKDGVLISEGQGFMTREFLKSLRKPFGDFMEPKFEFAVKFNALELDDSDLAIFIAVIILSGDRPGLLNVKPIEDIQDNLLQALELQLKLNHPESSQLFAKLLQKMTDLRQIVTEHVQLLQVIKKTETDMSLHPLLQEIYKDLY
Outline: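 Cells were plated and held 6–6.5 h at 37 C, then compounds were added as a titration series. After a further 16 h, CCF4 dye was loaded for 2 h at room temperature and emission at 460/530 nm recorded.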

[7] = molecular target: Vitamin D3 receptor (Homo sapiens) (UniProt P11473); assay: qHTS assay for small molecule agonists of vitamin D receptor signaling (AID 588543; calls by dose curve)
Sequence of Vitamin D3 receptor (Homo sapiens) (P11473 whole entry, looked up): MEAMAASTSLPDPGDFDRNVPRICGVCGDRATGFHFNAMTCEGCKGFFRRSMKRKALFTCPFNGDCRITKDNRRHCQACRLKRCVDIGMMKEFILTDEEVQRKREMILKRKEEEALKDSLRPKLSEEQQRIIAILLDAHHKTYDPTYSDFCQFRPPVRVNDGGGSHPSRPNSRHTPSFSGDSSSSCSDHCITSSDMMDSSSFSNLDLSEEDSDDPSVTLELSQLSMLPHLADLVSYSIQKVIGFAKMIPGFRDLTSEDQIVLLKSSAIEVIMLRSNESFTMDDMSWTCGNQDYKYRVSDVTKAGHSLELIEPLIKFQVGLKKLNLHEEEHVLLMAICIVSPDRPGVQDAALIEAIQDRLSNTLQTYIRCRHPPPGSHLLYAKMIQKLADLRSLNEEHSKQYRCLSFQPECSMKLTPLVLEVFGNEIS
Outline: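 VDR-UAS-bla HEK293T cells, 2000/well, 2% charcoal-stripped FBS; compound titration 16 h at 37 C; CCF4 beta-lactamase ratio read. Normalized to 50 nM 1-alpha,25-dihydroxyvitamin D3 (100%) and DMSO; Hill fit gives EC50, efficacy.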

[8] = qHTS assay for small molecule agonists of the antioxidant response element (ARE) signaling pathway (AID 651741; active means well fitted activation curve with a large enough effect in the signal ratio; the % refers to the signal ratio; further: potency means the concentration at half of the fitted maximal effect)
Outline: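 Stably integrated ARE-beta-lactamase reporter HepG2 cells; 16 h compound incubation, 37 C; LiveBLAzer FRET substrate 2 h at room temperature; fluorescence intensity.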

[9] = qHTS assay for environmental chemicals that activate the Aryl hydrocarbon Receptor (AhR) signaling pathway (AID 651777); details: 1A2-DRE human hepatoma cells, luciferase, 24 h; hits give high values; further: nearly all actives have a fitted effect of over 15% in size
Outline: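 Induction of CYP1A2 transcription through AhR is detected by luciferase in 1A2-DRE hepatoma cells. Compounds or DMSO act for 24 hr at 37 C before a 30 min One-Glo step at room temperature.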

[10] = qHTS assay for cell viability of HEK293 cells (AID 743288); details: ATP luminescence (CellTiter-Glo), 18 h; max response: hits give low values; further: potency means the concentration at half of the fitted maximal effect; nearly all actives have a fitted effect of over 50% in size
Outline: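 Steps: plate 2,000 parental HEK293 cells per well; incubate ≥5 h, 37 C; add compounds in DMSO; incubate 18 h, 37 C; add CellTiter-Glo; wait 30 min at room temperature; read luminescence.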

[11] = molecular target: Nuclear receptor subfamily 1 group I member 2 (Rattus norvegicus) (UniProt Q9R1A7); assay: qHTS assay for small molecule activators of the rat pregnane X receptor (rPXR) signaling pathway (AID 651751; call rule not given here); details: rPXR reporter cells, luciferase (One-Glo), 24 h
Sequence of Nuclear receptor subfamily 1 group I member 2 (Rattus norvegicus) (Q9R1A7 whole entry, looked up): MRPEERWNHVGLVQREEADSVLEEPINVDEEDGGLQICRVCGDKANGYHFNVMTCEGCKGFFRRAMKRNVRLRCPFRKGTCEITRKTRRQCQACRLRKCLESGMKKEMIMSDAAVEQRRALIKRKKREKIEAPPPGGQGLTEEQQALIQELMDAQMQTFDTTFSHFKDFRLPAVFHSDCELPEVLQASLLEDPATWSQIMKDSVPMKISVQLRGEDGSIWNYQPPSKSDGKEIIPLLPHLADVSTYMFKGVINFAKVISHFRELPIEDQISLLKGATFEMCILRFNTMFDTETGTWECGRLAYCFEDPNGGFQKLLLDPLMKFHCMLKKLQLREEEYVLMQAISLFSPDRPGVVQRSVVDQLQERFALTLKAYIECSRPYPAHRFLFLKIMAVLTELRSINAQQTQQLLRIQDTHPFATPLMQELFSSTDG

[12] = Confirmation and Secondary Assay for Modulators of Hemoglobin Beta Chain Splicing at IVS2 654 locus (AID 910);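 further: HeLa cells stably carrying EGFP split by mutant beta-globin IVS2-654 intron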
Outline: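 HeLa cells stably expressing EGFP interrupted by β-globin IVS2-654 intron, seeded overnight in Opti-MEM/2% FCS, then treated 2 days at 37 °C. Restored splicing read as total peak GFP intensity per well by laser scanning cytometry (488 nm excitation, 500–520 nm emission); 500 nM antisense PNA as control.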

[13] = qHTS Assay for Identification of Small Molecule Agonists for Thrombopoietin (TPO) Signaling Pathway (AID 917)
Outline: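 Stimulation at the TPO EC50 (26 pM final) was used to detect activators. Ba/F3 mouse cells bearing human TPO receptor and a luciferase reporter under the Glycoprotein IIb promoter were exposed to compounds for 24 hrs at 37 C.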

[14] = Confirmation and Secondary Assay for Modulators of Hemoglobin Beta Chain Splicing at IVS2 705 locus (AID 930);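 further: HeLa cells stably expressing the EGFP-705 splicing reporter; GFP fluorescence per well restored by corrected splicing of the IVS2-705 intron in EGFP; series mostly up to about 46 µM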
Outline: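 Stable HeLa line with EGFP disrupted by mutant beta-globin intron 2 (705). Overnight attachment, then 2 days of compound at 37C, 5% CO2. Signal: peak GFP intensity summed over objects 5-250 µm.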

Row | Structure (SMILES) | Potency [1] | outcome [2] | activation [3] [%] | activation [4] [%] | outcome [5] | outcome [6] | outcome [7] | Potency [8] | activation [9] [%] | Potency [10] | max response [11] [%] | outcome [12] | Potency [13] | outcome [14]
1 | Clc1ccc(-c2nc3sccn3c2/C=N/OCc2ccc(Cl)c(Cl)c2)cc1 | 20 µM [inhibitor] (active) | inactive | -9.11 | 2.87 | inactive | inactive | inactive | 24.3 µM (active) | 3.66 | 50.1 µM (active) | 6.54 |  |  | 
2 | CC1=C(\C=C/C(C)=C/C=C\C(C)=C\C(=O)O)C(C)(C)CCC1 |  |  |  |  |  |  |  |  |  |  |  | inactive | inactive | inactive
